# Results taken from PubChem BioAssay AID1508621 (National Center for Advancing Translational Sciences (NCATS), 2021).
# Records with an inconclusive call do not appear. A number with no mark means an inactive call. The source made the active and inactive calls. Calls follow the shape of the dose curve; as a rule, active = well fitted inhibition curve with a large enough effect; inconclusive = small, poorly fitted or top-dose-only effect; inactive = no such curve, though single readings can be large or run the other way.
# Assay: Confirmatory qHTS for Identification of Small Molecule Inhibitors of Huntingtin Promoter Activity; also: nearly all actives have a fitted effect of over 65% in size
# Settings: HEK293 HTT promoter firefly luciferase reporter, 24 h; series mostly up to 57.5 µM; activity change, negative = inhibition: at the top concentration
# Text: Assay Provider: Russell L. Margolis M.D.
# Department Neurology, Johns Hopkins University School of Medicine, Baltimore, MD
# Huntington's Disease (HD) is a neurodegenerative disorder caused by a CAG repeat expansion in exon 1 of huntingtin (HTT). While there are currently no disease-modifying treatments for HD, recent efforts have focused on development of nucleotide-based therapeutics to lower HTT expression. As an alternative to siRNA or oligonucleotide methods, we hypothesized that suppression of HTT expression might be accomplished by small molecules that either (1) directly decrease HTT expression by suppressing HTT promoter activity or (2) indirectly decrease HTT expression by increasing the promoter activity of HTT-AS, the gene antisense to HTT that appears to inhibit expression of HTT.
# We developed and employed a high throughput screen for modifiers of HTT and HTT-AS promoter activity using luminescent reporter HEK293 cells; of the 52,041 compounds tested, we identified 898 replicable hits. We used a rigorous stepwise approach to assess compound toxicity and the capacity of the compounds to specifically lower huntingtin protein in 5 different cell lines, including HEK293 cells, HD lymphoblastoid cells, mouse primary neurons, HD iPSCs differentiated into cortical-like neurons, and HD hESCs. We found no compounds which were able to lower huntingtin without lowering cell viability in all assays, though the potential efficacy of a few compounds at non-toxic doses could not be excluded.
# SEQUENCE No. (1, 2, 3, etc.); […] (e.g., Cells, Incubation, Reagent, etc.); VALUE and DESCRIPTION.
# 1; Reagent; 4 uL; 2,500 Hek293 luciferase reporter cells per wells
# 3; Compound; 23 nL; Control inhibitor / compound library
# 5; Reagent; 2.5 uL; Firefly Luc reagent; Dual-Glo Luciferase Reporter Assay System (Promega)
# 6; Time; 10 min; room temperature incubation
# 7; Detection; Luminescence; FLuc
# NOTES (numbers refer to sequence above)
# 1; High-throughput screening, measuring luminescence from a Hek293 luciferase reporter, was performed in 1,536 well white-walled tissue-culture treated plates. 2,500 cells were plated in 4 uL of Opti-MEM per well using a Multidrop Combi Reagent Dispenser (ThermoFisher).
# 2; Assay plates were cultured for 24 hours.
# 3; Control inhibitor (PTC124; final concentration of 50 uM) and compound library (at final concentrations of 460 nM - 57.5 uM) were added to the assay plate using the Kalypsis Pintool Robotic System equipped with 1536 pinheads.
# 4; Cells were then incubated for 24 hours at 37C prior to luminescence measurements.
# 5; In all cases, luminescence was measured using the Dual-Glo Luciferase Reporter Assay System (Promega) following the manufacturer's instructions.
# 6; Room temperature incubation.
# 7; Luminescence signal was obtained using the PerkinElmer ViewLux plate reader. Results were normalized to vehicle control (0% activity) and zero RLU (-100% activity).
# Potency is read from the fitted curve at half-maximal effect.
SMILES,"activity change, negative = inhibition",Potency
O=C(Nc1nc2cccc(-c3ccc(CN4CCS(=O)(=O)CC4)cc3)n2n1)C1CC1,8.38%,–
C1=CCOCc2cc(ccc2OCCN2CCCC2)Nc2nccc(n2)-c2cccc(c2)OCC1,–,9.53 µM (active)
CCN(CC)CCNC(=O)c1c(C)[nH]c(C=C2C(=O)Nc3ccc(F)cc32)c1C,2.34% [at 115 µM],–
CCCCc1nc2cc(C=CC(=O)NO)ccc2n1CCN(CC)CC,486%,–
COc1ccc(S(=O)(=O)Nc2cc3c(cc2NCc2ccccc2)n(C)c(=O)n3C)cc1OC,53.8%,–
O=C(c1ccc2c(c1)N(Cc1ccccc1)C(=O)c1ccccc1S2(=O)=O)N1CCCCCC1,-23.2%,–
CN(C)c1ccc(C(=O)NCCCCCCC(=O)NO)cc1,358%,–
COc1ccc(Nc2nc(-c3ccc(C)cc3)nc3ccccc23)c(OC)c1,5.08%,–
Cc1cc(C)cc(NC(=O)Nc2cccs2)c1,-0.991%,–
Cn1cnc(=N)c2[nH]cnc21,4.3%,–
COc1ccccc1C1CC(=O)NC(C)=C1C(=O)OC1CCCCCC1 (stereo not given),-27.3%,–
CSc1ccc(/C=C/c2nc3ccccc3n2S(=O)(=O)c2ccc(F)c(C)c2)cc1,-51.1%,–
COc1cccc(-c2cn3c(n2)sc2cc(C(=O)NCc4cccs4)ccc23)c1,40.6%,–
Cc1cc(SCC(=O)Nc2nsc(-c3ccc(C(C)(C)C)cc3)n2)nc2ccccc12,1.92%,–
Cc1ccc(C2=CC(c3ccc(Cl)cc3)n3nc(-c4ccc(C)cc4)nc3N2)cc1 (stereo not given),-24.2%,–
COc1ccc2nc(N3CCN(C(=O)CS(=O)(=O)c4ccc(C)cc4)CC3)sc2c1,-14.3%,–
O=C(Nc1cccc(Cl)c1)c1c(NC(=O)C(F)(F)F)sc2c1CCCC2,–,4.26 µM (active)
Cc1ccc(NC(=O)c2ccc(C)c(S(=O)(=O)N3CCCCCC3)c2)cc1,-22.9%,–
CCc1ccc2c(c1)-c1ccccc1S(=O)(=O)N2CC(=O)N1CCCCC1,39.9%,–
FC(F)(F)c1cccc(Nc2nc3nonc3nc2Nc2ccc(Cl)cc2)c1,–,0.379 µM (active)

SMILES,"activity change, negative = inhibition",Potency
Cc1cccc(CSc2cn(CC(=O)N3CCOCC3)c3ccccc23)c1,46.6%,–
CCOc1ccc(Nc2ncnc3c2nc2n3CCCCC2)cc1,-15.8%,–
Cc1oc(-c2cccc(Cl)c2)nc1CN1CCC(C(=O)NCCCN2CCN(c3ccc(F)cc3)CC2)CC1,–,13.5 µM (active)
Cc1ccc(C)c(N2CCN(C(=O)C3CCN(c4nc(-c5ccc(C(C)C)cc5)no4)CC3)CC2)c1,–,0.239 µM (active)
COc1ccc(S(=O)(=O)c2cc3cc(C(C)(C)C)cc(O)c3oc2=O)cc1,-18.7%,–
COc1ccc(C2C=C(c3ccc(Br)cc3)Nc3nnnn32)c(OC)c1 (stereo not given),-7.4%,–
CC(=O)c1cccc(NS(=O)(=O)c2cccc(S(=O)(=O)c3ccc(Br)cc3)c2)c1,–,26.9 µM (active)
O=C(NCc1ccccc1)c1cc2ccc3cccnc3c2[nH]1,51.7%,–
COc1ccccc1NC(=O)CN1C(=O)C(C)(C)c2ccccc21,-21.9%,–
O=C(Cn1cc(SCc2ccccc2F)c2ccccc21)N1CCCC1,38.7%,–
Cc1ccccc1Cn1c(=O)n(Cc2ccco2)c(=O)c2oc3ccccc3c21,-9.16%,–
O=C(Cn1c(=O)oc2cc(S(=O)(=O)N3CCCCC3)ccc21)NCc1ccc(Cl)cc1,-22.9%,–
Cc1ccccc1NC(=O)c1c(NC(=O)C(F)(F)F)sc2c1CCCCC2,–,0.849 µM (active)
O=c1c(O)c(-c2ccc(O)cc2)oc2cc(O)cc(O)c12,19.1%,–
C#Cc1cccc(Nc2ncnc3cc(OC)c(OCCCCCCC(=O)NO)cc23)c1,-42.5% [at 115 µM],–
Cc1csc2nc(COC(=O)c3ccccc3NC(=O)c3ccccc3Cl)cc(=O)n12,1.39%,–
CCOc1ccc(C2=C(C(=O)CC)Sc3nncn3N2C(=O)CC)cc1,-23.9%,–
Cc1ccc(CN2CCSc3ccc(C(=O)NCC(C)c4ccccc4)cc32)cc1 (stereo not given),-1.43%,–
O=c1cc(-c2ccccc2)oc2cc(O)cc(O)c12,-0.597%,–
CCOc1ccc(C(=O)NCc2ccc3c(c2)CCN3C(=O)c2ccccc2)cc1,-16.2%,–
